Source: PubChem BioAssay (several laboratories)
PTPN22 act – LYP (human) phosphatase activation; 0.11% of 96,000 active; Q9Y2R2; recombinant LYP, DiFMUP fluorescence; 0 = plate median, 100 = signal doubled; activation, % at 2 µM;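 active means activation at 2 µM above a set limit, the mean plus 5 SD, cut at about 37% in these data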
LYP inh 2 – LYP (human) phosphatase inhibition; recombinant LYP catalytic domain, DiFMUP fluorescence; inhibition, % at 2 µM; 0.21% of 96,000 active; AID 640;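 active means inhibition at 2 µM at or above a set limit, the screen mean plus 3 SD, cut at about 24% in these data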
FAK inh – FAK (human) kinase inhibition. AID 727. Q05397. inhibition, %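 (tested at 7 µM)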. 0.84% of 97,000 active. biochemical FAK kinase activity assay
ERa coact pot – ER-alpha (human) coactivator binding potentiation. AID 639. 1.3% of 86,000 active. TR-FRET ERalpha-LBD/SRC-Cy5 coactivator binding, 2 h; 100 = basal binding, no effect. P03372. coactivator binding (% of control), % at 25.6 µM; in the data active means activity above about 200%;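 further: binding measured in presence of low estradiol as agonist stimulus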
ERb SRC1 inh – ER-beta (human) coactivator binding inhibition. AID 633. TR-FRET ER-beta LBD / SRC1-Cy5 peptide binding; receptor agonist-loaded with 1 µM estradiol. Q92731. inhibition, % at 25.6 µM. 1.3% of 86,000 active;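 active means compounds whose percent inhibition of the receptor-coactivator binding signal exceeds about 50% in the single-dose screen, limit read from the data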
ERa coact inh – blocks coactivator binding to human estrogen receptor alpha. P03372. TR-FRET ER-alpha LBD / SRC-1 peptide, estradiol-bound. inhibition, % at 25.6 µM. 1.7% of 86,000 active. AID 629; in the data active means inhibition above about 50%
FAK inh confirm – confirmation of human focal adhesion kinase (FAK) inhibitors | shares compounds with FAK inh | FAK kinase biochemical inhibition assay | inhibition, % at 7 µM | 28% of 750 active | AID 794
Numbers stand for hits; . = inactive; / = no result given; [ ] = another dose, or the depositor's remark. This is a sample that favours compounds with a hit; in the whole collection about 3.4% have one here. Unless noted, no stated cut-off is given here; in the data, active means inhibition above about 19%; inactive means the rest.

SMILES | PTPN22 act | LYP inh 2 | FAK inh | ERa coact pot | ERb SRC1 inh | ERa coact inh | FAK inh confirm
CCOCCOC(=O)C1=C(C)NC2=C(C(=O)CC(c3cccs3)C2)C1c1ccsc1 (configuration not stated) | . | . | 22.1 | . | . | . | 21.1
O=C(Oc1ccc(-c2cnc3ccccc3n2)cc1)c1ccc(Br)o1 | . | . | 47 | 489 | . | . | 24
CCOC(=O)c1c(C)oc2c1c(C(c1ccccc1)N1CCOCC1)c(O)c1ccccc12 (configuration not stated) | . | . | . | / | / | / | /
CCCSc1nc(N)nc(-c2cccs2)c1C#N | . | . | . | / | / | / | /
COc1cc(/C=C(/C#N)c2nc3ccccc3[nH]2)ccc1OCc1ccc(C(=O)O)o1 | . | . | . | / | / | / | /
COc1ccc(OC)c(N2C(=O)[C@@H]3C(c4ccccc4Cl)=NO[C@@H]3C2=O)c1 | . | . | 19 | . | 79 | 79 | .
Cc1ccc(NCc2nnc(SC(C)C(=O)N/N=C/c3ccc(C)o3)n2-c2ccccc2)cc1 (configuration not stated) | . | . | . | / | / | / | /
CN1C(=O)c2cccc3c(S(=O)(=O)NCc4ccco4)ccc1c23 | . | . | 36 | . | . | . | 21
Cc1ccc2c(n1)sc1c(-c3ccc(Br)cc3)c(C#N)c(N)nc12 | . | . | 29 | / | / | / | .
COC(=O)c1ccc(COc2ccc(/C=C(\C#N)c3nc4ccccc4[nH]3)cc2OC)o1 | . | . | 56 | / | / | / | 23
CC1CCCN(Cc2c(O)ccc3c(=O)c(-c4nc5ccccc5s4)c(N)oc23)C1 (configuration not stated) | . | . | 34 | / | / | / | .
CCn1c(SCC(=O)Nc2ccc3c(c2)c2ccccc2n3CC)nnc1-c1ccco1 | . | . | 30 | . | . | 63 | .
CCCC(=O)Nc1nc2nc(-c3ccccc3)cc(-c3ccccc3)n2n1 | . | . | . | . | . | . | /
CCOc1ccc(-c2nnc3sc(COc4ccc(C)cc4)nn23)cc1 | . | . | . | . | . | . | /
CN1/C(=N\O)c2cccc3cccc1c23 | . | . | 21 | . | . | . | .
COc1cccc(C(=O)Nc2c(C(N)=O)oc3ccccc23)c1 | . | . | 21 | . | 90[fluorescence artefact?] | . | .
O=c1c(O)c(-c2ccc3c(c2)OCO3)oc2ccccc12 | . | . | 19.6 | / | / | / | .
N=c1oc2c3c4c(cc2cc1C(=O)Nc1ccccc1)CCCN4CCC3 | . | . | 29 | / | / | / | .
COc1ccccc1-c1nn2c(-c3ccccc3Cl)nnc2s1 | / | / | / | . | . | . | /
CN=C1S/C(=C\c2cc(C)n(-c3ccccc3F)c2C)C(=O)N1C | . | . | 21 | / | / | / | .
CC(Sc1ccc(Cl)cc1)C(=O)Nc1ccc(S(=O)(=O)N2CCOCC2)cc1 (configuration not stated) | . | . | . | . | . | . | /
CSC(=NNC(=O)c1ccc(O)cc1)SC | . | . | . | / | / | / | /
CCOC(=O)c1c(C)c(C(=O)NCc2ccccc2OC)c(C)n1C | . | . | 46 | . | . | . | .
CN(CC1CCCO1)S(=O)(=O)c1ccc(C(=O)Nc2nc(-c3ccccn3)cs2)cc1 (configuration not stated) | . | . | . | . | . | . | /
CNc1nc(C)cc(C)c1S(=O)(=O)c1ccc(C)cc1 | . | . | . | / | / | / | /
SMILES | PTPN22 act | LYP inh 2 | FAK inh | ERa coact pot | ERb SRC1 inh | ERa coact inh | FAK inh confirm
CC(C)c1nc(SCC(=O)Nc2nc3c(s2)CCCC3)c2ccccc2n1 | . | . | 20 | / | / | / | .
O=C(Nc1ccc(-c2nc3ccc(NC(=O)c4cccs4)cc3[nH]2)cc1)c1cccs1 | . | 28.8 | 53.4 | . | 55.5 | 91.4[fluorescence artefact?] | 46.9
Cn1c(SCC(=O)N2CCCCC2)nc2c([nH]c3ccccc32)c1=O | . | . | 24 | . | . | . | .
COc1ccccc1N(CC(=O)Nc1cccnc1)S(C)(=O)=O | . | . | . | . | . | . | /
CC(=O)c1sc2nc(C)cc(C)c2c1N | . | . | 20 | / | / | / | .
Cc1cc([N+](=O)[O-])c2[nH]c(C(=O)N/N=C/c3ccccc3C(=O)O)c(-c3ccccc3)c2c1 | . | . | 29 | / | / | / | .
O=C(N/N=C/c1ccncc1)c1cc2c(ccc3ccccc32)o1 | . | . | 52.1 | / | / | / | .
CC(=O)N1c2c(cc(Br)cc2S(=O)(=O)NCc2ccc3c(c2)OCO3)CC1C (configuration not stated) | / | / | / | . | . | . | /
CCN(CC)C(=O)CSc1nc2ccc(NC(=O)CSc3nnc(N)s3)cc2s1 | . | . | 21 | / | / | / | .
CC(=O)n1nc(-c2cccc(C)c2)nc1SCC(=O)Nc1ccccc1 | . | . | 19 | / | / | / | .
COc1nnc(-c2ccc(N3CCCCC3)c(NC(C)=O)c2)c2ccccc12 | . | . | 20 | . | . | . | 19
CCCOc1ccc(/C=N/NC(=O)c2ccc(Cn3cc([N+](=O)[O-])cn3)o2)cc1 | . | . | 23.9 | / | / | / | .
Nc1c(N2CCCC2)cc(Cl)c2nonc12 | . | . | 40 | . | . | . | .
O=C1C(C=NCc2cccnc2)=C(O)c2ccccc21 | . | . | . | . | . | . | /
COc1ccc(CCn2c(=S)[nH]c3cc(C(=O)NCc4ccco4)ccc3c2=O)cc1OC | . | . | 35.2 | . | 54.8[fluorescence artefact?] | 71.5[fluorescence artefact?] | .
CCOC(=O)c1ccc(NC(=O)CN(Cc2ccc(Cl)cc2)S(C)(=O)=O)cc1 | . | . | . | . | . | . | /
Cc1ccc(C(=O)CSc2nnc(-c3ccccc3)o2)cc1 | . | . | . | . | . | . | /
CCOC(=O)c1c(NC(=O)CSc2nnc(-c3ccncc3)n2Cc2ccco2)sc(C)c1C | . | . | . | . | . | . | /
COc1ccc(NC(=O)C2CCN(Cc3cnn(-c4ccccc4)c3-n3cccc3)CC2)cc1OC | . | . | . | . | . | . | /
COc1nnc(-c2ccc(N3CCCCC3)c(NC(=O)C3CCCCC3)c2)c2ccccc12 | . | . | . | . | . | . | /
Cc1ccc(C)c2c3c([nH]c12)-c1nonc1CC3 | . | . | . | . | . | . | /
Cc1c(-c2ccc(Cl)cc2)oc(=O)c2c(N)n(-c3ccccc3)nc12 | . | . | 24 | / | / | / | .
N#Cc1ccccc1/C=N/Nc1nc(-c2ccccc2)c2cc(Cl)ccc2n1 | . | . | 50 | / | / | / | 34
COc1ccc(CC(=O)NC(C)c2nnc(SCCOc3ccc(OC)cc3)n2C)cc1 (configuration not stated) | . | . | . | . | . | . | /
CCCCn1c(=O)[nH]c(=O)c2c1nc(-c1ccc(-c3ccccc3Br)o1)n2CCOC | . | . | . | . | . | . | /
SMILES | PTPN22 act | LYP inh 2 | FAK inh | ERa coact pot | ERb SRC1 inh | ERa coact inh | FAK inh confirm
CCOc1ccccc1NC(=O)CCSc1nc2n[nH]c(C)c2c(=N)n1-c1ccccc1Cl | / | / | / | . | . | . | /
c1csc(Cc2nn3c(-c4n[nH]c5c4CCC5)nnc3s2)c1 | . | . | 28 | . | 62 | 87[fluorescence artefact?] | .
N#Cc1cccc(NC(=O)CSc2ccc3c4c(cccc24)C(=O)c2ccccc2-3)c1 | . | . | 27 | / | / | / | 22
CCOC(=O)Cn1c(S(=O)(=O)Cc2ccc(F)cc2)nc(-c2ccccc2)c1-c1ccccc1 | . | . | . | / | / | / | /
O=Cc1ccc2noc(-c3ccc(F)cc3)c2c1 | . | . | 34 | . | . | . | 33
CCOC(=O)C1CCN(c2nc3cc(OC)ccc3cc2C#N)CC1 | . | . | 19.2 | . | . | . | .
